Here are results for 29 molecules from the supplement of paper PMC13380429.

Assay [1] deals with Vero E6 infected with SARS-CoV-2. As to the kind of experiment: morphology score (similarity to uninfected cells); higher = more like uninfected cells. The conditions noted are these: 24 h.
The test system is the same in assay [2]. Put plainly: SARS-CoV-2 infection rate relative to infected DMSO; higher = more infection, active = 60 or less. The conditions noted are these: 24 h.

SMILES strings stand for the structures.

On to `CN(CCOc1ccc(-c2ccc3c(c2)OCO3)cc1C(C)(C)C)CC(=O)O` (10 µM), for which, in assay [1], the morphology score was -0.0713. The SARS-CoV-2 infection rate in assay [2] is 102% (inactive).
For `OCCNC1CCCc2c1[nH]c1ccc(-c3ccccc3)cc21` (stereo not drawn) [casin] (0.833333 µM), in assay [1], the morphology score was 0.105. Further, the SARS-CoV-2 infection rate in assay [2] is 102% (inactive).
Turning to `CN(C)CCC=C1c2ccccc2CCc2ccccc21` [amitriptyline] (10 µM), in assay [1], the morphology score is 0.0472. The SARS-CoV-2 infection rate in assay [2] is 100% (inactive).
`Clc1ccc(N/N=C(\c2ccccc2)c2ccccn2)nc1` (10 µM) yielded a morphology score in assay [1] of 0.0534. The SARS-CoV-2 infection rate in assay [2] is 103% (inactive).
In assay [1], `C[C@@H]1CC[C@@]2(NC1)O[C@H]1C[C@H]3[C@@H]4CC=C5C[C@@H](O[C@@H]6O[C@H](CO)[C@@H](O[C@@H]7O[C@@H](C)[C@H](O)[C@@H](O)[C@H]7O)[C@H](O)[C@H]6O[C@@H]6O[C@@H](C)[C@H](O)[C@@H](O)[C@H]6O)CC[C@]5(C)[C@H]4CC[C@]3(C)[C@H]1[C@@H]2C` [solamargine] (0.833333 µM) had a morphology score of 0.117. In addition, in assay [2], the SARS-CoV-2 infection rate is 102% (inactive).
As for `O=C(c1ccc(Cl)o1)N1CC2CNCC2C1` (stereo not drawn) (10 µM), the morphology score in assay [1] was determined as 0.187. In assay [2], the SARS-CoV-2 infection rate is 105% (inactive).
Consider `Nc1ccn([C@@H]2O[C@@](CO)(CCl)[C@@H](O)[C@H]2F)c(=O)n1` (10 µM), for which the morphology score in assay [1] is -0.0112. Moreover, the SARS-CoV-2 infection rate in assay [2] was 104% (inactive).
In the same order, the values of `CC(C)=CCC[C@]1(C)C=Cc2c(O)c3c(c(CC=C(C)C)c2O1)O[C@]12C(=C[C@@H]4C[C@H]1C(C)(C)O[C@@]2(C/C=C(/C)C(=O)O)C4=O)C3=O` [gambogic-acid] (10 µM) are 0.0235 and 106% (inactive).
In turn, `Cc1oc(=O)oc1CN1CCN(c2cc3c(cc2F)c(=O)c(C(=O)O)c2n3C(C)S2)CC1` (stereo not drawn) [prulifloxacin] (10 µM) showed a morphology score in assay [1] of 0.197. In addition, the SARS-CoV-2 infection rate in assay [2] is 97% (inactive).
`O=C1OC2(c3ccccc31)c1cc(I)c(O)c(I)c1Oc1c2cc(I)c(O)c1I` [erythrosine] (0.833333 µM): the morphology score in assay [1] was 0.0913. Also, the SARS-CoV-2 infection rate in assay [2] was 116% (inactive).
In the case of `C/C=C1\NC(=O)[C@H]2CSSCC/C=C/[C@H](CC(=O)N[C@H](C(C)C)C(=O)N2)OC(=O)[C@H](C(C)C)NC1=O` [romidepsin] (10 µM), the morphology score in assay [1] was -0.211. Moreover, the SARS-CoV-2 infection rate in assay [2] is 114% (inactive).
`Cn1cc(C(F)(F)F)nc1-c1ccc(OCC(O)CNCCOc2ccc(O)c(C(N)=O)c2)cc1` (stereo not drawn) (10 µM) returned a morphology score in assay [1] of -0.123. Also, in assay [2], the SARS-CoV-2 infection rate was 112% (inactive).
In assay [1], `CC(=O)OCC(=O)NCCCOc1cccc(CN2CCCCC2)c1` [roxatidine-acetate] (10 µM) came in with a morphology score of 0.0141. Moreover, the SARS-CoV-2 infection rate in assay [2] is 110% (inactive).
The molecule `CC(C)(C)c1ccc(CN(Cc2cccc(OCC(=O)O)c2)S(=O)(=O)c2cccnc2)cc1` [evatanepag] (10 µM) registered a morphology score in assay [1] of -0.0093. The SARS-CoV-2 infection rate in assay [2] is 97.5% (inactive).
For the molecule `CCCCCCCCCCCCCCCC=O` [1-hexadecanal] (10 µM), in assay [1], the morphology score stood at 0.185. Also, the SARS-CoV-2 infection rate in assay [2] is 100% (inactive).
For `Cc1[nH]cnc1CN1CCc2c(c3ccccc3n2C)C1=O` [alosetron] (10 µM) the same measures were -0.0421 and 98% (inactive).
As to `C[C@@H](NCCCc1cccc(C(F)(F)F)c1)c1cccc2ccccc12` [cinacalcet] (10 µM), the morphology score in assay [1] worked out at 0.845. In addition, in assay [2], the SARS-CoV-2 infection rate was 20% (active).
`O=C(O)CC/C=C\C[C@@H]1CO[C@H](c2ccccc2Cl)O[C@@H]1c1ccccc1O` (racemic) (10 µM) came in with a morphology score in assay [1] of -0.000999. For the same molecule, the SARS-CoV-2 infection rate in assay [2] was 106% (inactive).
In the same order, the values of `Nc1nc(NC2CC2)cc(-c2cccc(Cl)c2Cl)n1` (10 µM) are 0.121 and 97% (inactive).
In the same order, the values of `COc1ccc(CCc2nc3cc(-c4c(C)noc4C)ccc3n2C[C@H](C)N2CCOCC2)cc1Cl` (0.833333 µM) are -0.0905 and 113% (inactive).
`CC(=O)Nc1c(I)cc(I)c(C(=O)O)c1I` [acetriazoic-acid] (10 µM) yielded a morphology score in assay [1] of 0.138. Besides, in assay [2], the SARS-CoV-2 infection rate is 112% (inactive).
In the same order, the values of `N[C@@H](C(=O)O)c1ccc(C(=O)O)c(O)c1` (racemic) [4-carboxy-3-hydroxyphenylglycine-(RS)] (10 µM) are 0.126 and 101% (inactive).
Molecule `CN1CCC[C@@H]1Cc1c[nH]c2ccc(CCS(=O)(=O)c3ccccc3)cc12` [eletriptan] (10 µM) came in with a morphology score in assay [1] of 0.207. Further, the SARS-CoV-2 infection rate in assay [2] is 102% (inactive).
In turn, `Cc1ccc(-c2ncc[nH]2)cc1NC(=O)c1ccc(OCc2ccccn2)cc1` (10 µM) showed a morphology score in assay [1] of 0.0587. Moreover, in assay [2], the SARS-CoV-2 infection rate was 97% (inactive).
In the same order, the values of `NS(=O)(=O)c1cc2c(cc1Cl)NC(C1CC3C=CC1C3)NS2(=O)=O` (stereo not drawn) [cyclothiazide] (10 µM) are 0.0121 and 106% (inactive).
As to `O=c1ccc2ccccc2o1` [coumarin] (10 µM), the morphology score in assay [1] was found to be 0.114. Moreover, the SARS-CoV-2 infection rate in assay [2] was 89.5% (inactive).
In assay [1], `O=C(O[C@H]1C[N+]2(CCCOc3ccccc3)CCC1CC2)C(O)(c1cccs1)c1cccs1` [aclidinium] (10 µM) registered a morphology score of 0.136. Further, the SARS-CoV-2 infection rate in assay [2] is 100% (inactive).
For the molecule `COc1ccc(-c2c(C)c(C(=O)NN3CCCCC3)nn2-c2ccc(Cl)cc2Cl)cc1` (10 µM), the morphology score in assay [1] is 0.154. In assay [2], the SARS-CoV-2 infection rate is 86% (inactive).
For `COC(=O)N[C@H](C(=O)N[C@@H](Cc1ccccc1)[C@@H](O)CN(Cc1ccc(-c2ccccn2)cc1)NC(=O)[C@@H](NC(=O)OC)C(C)(C)C)C(C)(C)C` [atazanavir] (10 µM), the morphology score in assay [1] is 0.129. Besides, in assay [2], the SARS-CoV-2 infection rate is 112% (inactive).
